Results from PubChem BioAssay (NCI).
Compounds without any hit were thinned out: in the full panel of roughly 83,000, 20% have a hit.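 Plates (96-well) were seeded with cells, treated with compound at one concentration, and incubated for 48 hours before percent growth was determined.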 A number with no mark means an inactive call. Calls of active or inactive are those of the source. Rule for the calls: active = growth percent below 10; inactive = the rest.

Experiments:
Assay in all cases: NCI-60 one-dose screen, 48 h (100 = growth as untreated, 0 = no growth, -100 = all killed)
Settings in all cases: 10 µM unless noted
[1] = test system: SK-MEL-2 melanoma
[2] = test system: EKVX NSCLC
[3] = test system: SN12C renal
[4] = test system: UO-31 renal
[5] = test system: TK-10 renal
[6] = test system: ACHN renal
[7] = test system: CAKI-1 renal
[8] = test system: A498 renal
[9] = test system: CCRF-CEM leukemia
[10] = test system: MOLT-4 leukemia

| SMILES | growth [1] | growth [2] | growth [3] | growth [4] | growth [5] | growth [6] | growth [7] | growth [8] | growth [9] | growth [10] |
| --- | --- | --- | --- | --- | --- | --- | --- | --- | --- | --- |
| O=C(O)C(c1ccccc1)N1C(=O)CSC1=S (stereo not given) | 102% | 98% | 97% | 94.3% | 95.7% | 102% | 89.3% | 83.9% | 105% | 99.9% |
| COc1cc(CNS(=O)(=O)c2ccc(C)cc2)ccc1OCc1cn(-c2ccccc2)nn1 | 102% | 87.6% | 93.3% | 79.5% | 104% | 95.1% | 88.5% | 59% | 88.9% | 88.4% |
| CCOC(=O)c1cnn2c3ccccc3n(S(=O)(=O)c3ccc(OC)cc3)c12 | 66.7% | 38.4% | 22.2% | 46.7% | 79.7% | 35.4% | 42.3% | -3.19% (active) | 9.32% (active) | 16.5% |
| COc1cc(/C=C2\C(=O)Nc3ccc(Br)cc32)cc(OC)c1OC | 84% | 72.2% | 80.9% | 54.7% | 82.5% | 79.1% | 42.1% | 55.7% | 72.8% | 63.6% |
| CCc1cccc2c1S/C(=C/c1ccc(OC)cc1)C2=O | 51% | 93.9% | 49.4% | 52.9% | 127% | 54.1% | 6.96% (active) | 104% | 35.7% | 34.5% |
| FC(F)(F)c1cc(Nc2ccc3c(OCCCN4CCOCC4)cccc3n2)ccc1Cl | 99.6% | 48.8% | 66.9% | 51% | 76.6% | 50.7% | 55.9% | 67.1% | 24.8% | 18.3% |
| Cc1ccc(-c2nc3c(c(-c4ccccc4)nn3-c3ccccc3)c(-c3ccc(O)cc3)c2C#N)cc1 | 78.7% | 74.5% | 53.7% | 39.4% | 38.3% | 67.6% | 50.4% | 44.2% | 39.1% | 40.5% |
| COc1cc(CCC[P+](c2ccccc2)(c2ccccc2)c2ccccc2)c(OC)c(OC)c1OC | 80.5% | 72.7% | 77.5% | 43.7% | 91% | 83.4% | 39.7% | -6.09% (active) | 65% | 57.6% |
| Cc1nc(S(=O)(=O)c2ccccc2)c(S(=O)(=O)Cc2ccc([N+](=O)[O-])cc2)o1 | 89.2% | 104% | 89.9% | 72.5% | 105% | 87.6% | 95.6% | 81.8% | 82.8% | 90.7% |
| CC(=O)CC[C@H]1C(=O)N[C@@H](C(C)C)C(=O)N[C@@H](Cc2cc(O)cc(F)c2)C(=O)N2CCC[C@H](N2)C(=O)O[C@H](/C(C)=C/C=C/C(=O)OC(C)(C)C)C/C=C/C=C/[C@H](O)[C@H](C)[C@H]1O | 62.3% | 71.3% | 53.7% | 56.2% | 62.6% | 62.6% | 57.4% | 82.3% | 46.3% | 49.5% |
| CN(C)CCNc1nc2ccccc2c2c(=O)c3cc(F)ccc3sc12 | 87.3% | 67.7% | 50.8% | 25.2% | 55.4% | 21.4% | 14% | 17.6% | 24.4% | -3.39% (active) |
| COc1ccc(-c2[nH]c3ccc(OC)cc3c2/C=C(\C#N)S(=O)(=O)c2ccccc2)cc1 | 82.6% | 36.8% | 44.4% | 42.2% | 45.7% | 41.4% | 74.5% | -5.52% (active) | 2.56% (active) | 17.6% |
| O=C(N/N=C/[C@H](O)[C@@H](O)[C@@H](O)[C@H](O)CO)c1ccc(NC(=O)c2cccnc2)cc1 | 109% | 107% | 99.4% | 92.5% | 106% | 103% | 101% | 107% | 103% | 114% |
| COc1cc2cc(Oc3ccc(NC(=O)Nc4cc(C(F)(F)F)cc(C(F)(F)F)c4)cc3)c(C)nc2cc1OCCN1CCOCC1 | 32.9% | 21.4% | 8.87% (active) | 20.1% | 53.6% | 5.89% (active) | 15.3% | 40.7% | 9.65% (active) | 8.21% (active) |
| COc1ccc(CNC(=O)[C@H](O)[C@@H](N)Cc2ccccc2)cc1 | 123% | 99.8% | 97.5% | 92% | 102% | 107% | 90.7% | 90.8% | 102% | 107% |
| O=C(Cc1ccc2c(c1)OCCO2)Nc1nc2ccc(F)cc2s1 | 70.5% | 93.8% | 70.5% | 62.5% | 117% | 98% | 111% | 104% | 87.3% | 95.1% |
| CC/C=C\C[C@@H]1C/C=C2/C(=O)C=C[C@H]2C/C=C\CCCC(=O)O1 | -39.2% (active) | -25.1% (active) | -28.8% (active) | -91.9% (active) | -42.5% (active) | -86.2% (active) | 9.49% (active) | -88.4% (active) | -28.7% (active) | -24.9% (active) |
| Nc1nc(Cl)cc(=O)n1Cc1ccccc1 | 105% | 94.1% | 90.9% | 82.9% | 92.7% | 107% | 85.3% | 99.4% | 98.7% | 86.8% |
| CCCCCCCCCCCCCCCCCCOc1ccc(CC(=O)OCC[N+]2(C)CCCCC2)cc1 | 104% | 97.9% | 89.1% | 94.1% | 99.1% | 97.5% | 100% | 100% | 89.8% | 98.6% |
| Cc1ccc(-c2nc(N3CCN(CC(=O)Nc4ccc(Cl)c(C(F)(F)F)c4)CC3)c3ccccc3n2)cc1 | 110% | 87.3% | 94.6% | 65.6% | 101% | 95% | 80.2% | 74.6% | 89.5% | 62.6% |
| CCN(CC)CCNC(=O)c1cn2ncnc(Oc3ccc(NC(=O)Nc4ccc(Cl)c(C(F)(F)F)c4)cc3)c2c1C | -51.7% (active) | -47.7% (active) | -92.5% (active) | -92% (active) | -66% (active) | -55.2% (active) | -58.9% (active) | -6.51% (active) | -8.36% (active) | -45% (active) |
| O=C(CCN1C(=O)/C(=C/c2ccc(O)cc2)SC1=S)Nc1ccc(Cl)cc1 | 108% | 95.8% | 91.7% | 6.22% (active) | 108% | 84% | 92.5% | 95% | 46.7% | 84.7% |
| COc1c(B(O)O)cc(F)cc1-c1nc2ccc3[nH]ncc3c2c2c1CCCC2 | 18.7% | 10.2% | 11.6% | 5.35% (active) | 21.5% | 9.67% (active) | -5.6% (active) | -67.9% (active) | 10.9% | 9.89% (active) |
| COc1cc(Nc2nc(NCCN)nc3cc[nH]c(=O)c23)cc(OC)c1 | 30.8% | 87.5% | 70.3% | 112% | 95.3% | 99% | 94.1% | 111% | 68.6% | 74.4% |
| S=c1nc(-c2ccccc2)oc(=NC2CCCCC2)n1C1CCCCC1 | 37.9% | 24.4% | 67.9% | 46.5% | 32.8% | 15.4% | 75.4% | 86.8% | -6.7% (active) | 0.447% (active) |
| C[C@]12CC[C@@H]3c4cc(OC(F)F)c(OS(N)(=O)=O)cc4CC[C@H]3[C@@H]1CC[C@@H]2O | 46.3% | 40.2% | 32.6% | 40.1% | 94.2% | 44.9% | 41.4% | -8.42% (active) | 16.5% | 18.7% |
